# From PubChem BioAssay
# tim10-1 inh – growth inhibitors of tim10-1 mutant yeast, primary screen, luminescence, uHTS; inhibition, % at 20 µM; 330,000 compounds, 2.2% hits; S. cerevisiae tim10-1 ts strain growth, BacTiter-Glo, 24 h;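 active means inhibition of at least 40%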;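 further: mutant grown at 25 °C; 0% = DMSO wells with yeast and 100% = wells holding no yeast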
# tim23-1 inh – growth inhibitors of tim23-1 mutant yeast, primary screen, luminescence, uHTS. S. cerevisiae tim23-1 growth, BacTiter-Glo luminescence, 24 h. inhibition, % at 20 µM. 330,000 compounds, 1.3% hits. AID 463212, 2010;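 active means growth inhibition of the mutant yeast at or above 50%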;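 further: temperature-sensitive mutant grown at 25 °C; plate controls were DMSO-treated mutant yeast for no effect and medium wells lacking yeast for full effect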
# PfHsp90 set2 – growth inhibition of PfHsp90-expressing yeast, primary screen, antimalarial PfHsp90 inhibitor project, S. cerevisiae, BacTiter-Glo luminescence, single point, set 2; BacTiter-Glo ATP, 48 h; yeast lacking PDR1 and PDR3 efflux regulators; inhibition, % at 9.4 µM; 310,000 compounds, 0.32% hits; AID 504621, 2011;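 active means every replicate shows inhibition above about 80%, whatever the replicate mean, limit read from the data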;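 further: 0% = DMSO neutral controls and 100% = 20 µM radicicol positive controls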
# SKKanGAS inh – S. pyogenes SKKanGAS growth inhibitors in kanamycin, primary screen, streptokinase expression inhibitor project, SKKanGAS strain, BacTiter-Glo luminescence | 6 h | inhibition, % at 7.5 µM | 300,000 compounds, 1.3% hits;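 active means mean replicate score, as percent of positive control median, at least 50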;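 further: strain carries kanamycin resistance gene driven by streptokinase promoter and grows in 40 µg/ml kanamycin; loss of luminescence reflects streptokinase promoter inhibition or plain growth inhibition; 0% = median of DMSO wells and 100% = positive control at its reference dose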
# TIM10 inh – growth inhibitors of isogenic TIM10 control yeast, primary screen, counter-screen for tim10-1 yeast inhibitor project, luminescence, uHTS; S. cerevisiae TIM10 strain growth, BacTiter-Glo luminescence, 24 h; inhibition, % at 10 µM; 330,000 compounds, 1.4% hits; AID 463195, 2010;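 active means inhibition of 40% or more at the single tested concentration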;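 further: wild-type TIM10 isogenic control strain grown at permissive 25 °C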
# tim10 confirm – growth inhibitors of wild-type TIM10 yeast, confirmation, counter-screen for tim10-1 synthetic lethality project, single concentration, luminescence, S. cerevisiae; shares compounds with TIM10 inh; S. cerevisiae tim10 strain growth, BacTiter-Glo luminescence, 24 h; inhibition, % at 10 µM; 4,600 compounds, 63% hits;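 active means inhibition of yeast growth at or above a set limit in either of two replicates at 10 µM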;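 further: this counterscreen used the strain with wild-type TIM10; 0% = yeast with DMSO and 100% = medium wells lacking yeast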
# tim23-1 conf – tim23-1 mutant yeast growth inhibitors, confirmation, luminescence, single concentration; shares compounds with tim23-1 inh; S. cerevisiae tim23-1 growth, BacTiter-Glo luminescence, 24 h; inhibition, % at 20 µM; 4,400 compounds, 83% hits;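 active means inhibition above about 39% in either of two replicate wells at 20 µM, limit read from the data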;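 further: temperature-sensitive tim23-1 mutant grown at 25 °C; 0% = DMSO wells with yeast and 100% = medium wells without yeast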
# Starred values were filed as active, the others as inactive; nt = no result given. Only some compounds are listed: those with a hit (about 4.4% of all), similar ones and a draw of the others.
SMILES,tim10-1 inh,tim23-1 inh,PfHsp90 set2,SKKanGAS inh,TIM10 inh,tim10 confirm,tim23-1 conf
COc1ccccc1C(=O)NCCC(=O)Nc1ccc(S(=O)(=O)N2CCC(C)CC2)cc1,16,22,10,nt,5,nt,nt
COCCN1C=C2C(=O)C(C)(OC(=O)CCC(=O)OC)C(=O)C(Br)=C2C=C1c1ccc(OC)cc1 (stereo unspecified),11,20,5,8,13,nt,nt
Cc1ccc(-c2nc(CNC(=O)c3ccco3)cs2)cc1,10,17,10,-8,0,nt,nt
CC1CCN(C(=O)c2ccccc2NC(=O)c2cccc(S(=O)(=O)N(C)C)c2)CC1,4,4,-15,-2,-12,nt,nt
CCCC(=O)NC(c1ccccc1Cl)c1c(O)ccc2ccccc12 (stereo unspecified),25,13,12,-1,-1,nt,nt
N#CC1=C(c2ccccc2)/C(=C/c2ccccc2)OC1=O,34,61*,3,57*,44*,52*,59*
COc1ccc(C/C(N)=N/OC(=O)Cc2ccccc2)cc1,36,30,nt,9,52*,28,nt
Oc1c(Br)cc(Br)cc1C=Nc1ccc2c(c1)OCO2,36,82*,6,12,66*,52*,72*
C[C@@H]1CC[C@]2(C(=O)O)CC[C@]3(C)C(=CCC4[C@]56CC[C@@](O)(OC5)C(C)(C)C6CC[C@]43C)C2[C@H]1C (stereo partly specified),28,39,15,nt,9,nt,nt
Cc1ccccc1C(=O)N/N=C/c1ccc([N+](=O)[O-])s1,33,76*,0,11,52*,47*,66*
Cc1ccc(/C=C/C(=O)c2ccc([N+](=O)[O-])o2)cc1,27,57*,nt,67*,68*,78*,-25
CCCCC(CC)Cn1c(O)c(/C=C2\C=NN=C2c2ccccc2)sc1=S (stereo unspecified),8,1,-9,-3,3,nt,nt
CCC(C)(C)NC(=O)C(c1ccccc1Cl)N(C(=O)CCC(=O)Nc1cc(C)on1)c1ccc(NC(C)=O)cc1 (stereo unspecified),-1,9,8,-2,-12,nt,nt
Cc1ccccc1C(=O)N1[C@@H](C(C)C)COc2cc(Br)ccc2S1(=O)=O,nt,nt,35,nt,nt,nt,nt
COc1ccc(-n2cnc(=S)[nH]c2=S)cc1,nt,nt,-21,nt,nt,nt,nt
C=CCSC(=C(C#N)C#N)c1cc2c([nH]1)CCCC2,29,52*,-26,3,41*,23,62*
N#CC(C(=O)c1ccccc1Cl)=C1SCCCS1,31,69*,-11,-8,42*,40*,52*
CC(=O)Nc1cccc(-c2cc(-c3c(Cl)cccc3Cl)no2)c1,35,61*,-60,40,44*,28,41*
S=C(Sc1ccc(Cl)cc1)Sc1ccc(Cl)cc1,28,73*,nt,37,47*,42*,77*
O=C(Cc1cccc2ccccc12)NN1C(=O)/C(=C\c2cccnc2)SC1=S,6,3,-31,4,1,nt,nt
Cc1oc(-c2cccs2)nc1CNC[C@H]1O[C@@H](n2cnc3c(N)ncnc32)[C@H](O)[C@@H]1O,-1,-12,9,nt,5,nt,nt
CC(C)(C)c1ccc(C(=O)N/N=C/c2cccc(Cl)c2)cc1,37,66*,3,1,63*,52*,77*
C=CCc1c(C)nc(-c2ccccc2)nc1N/N=C(\C)c1ccc(N)cc1,27,32,-2,1,28,nt,nt
CCC(=O)Nc1ccccc1Sc1ncnc2scc(-c3ccccc3)c12,32,57*,-19,-3,43*,32*,50*
CSc1cccc(NC(=O)/C=C/c2ccccc2)c1,30,44,12,-6,40,16,nt
SMILES,tim10-1 inh,tim23-1 inh,PfHsp90 set2,SKKanGAS inh,TIM10 inh,tim10 confirm,tim23-1 conf
CC(C)CC1NC(=O)c2cc(Cl)ccc2-n2c1nc1ccc(F)cc1c2=O (stereo unspecified),19,19,nt,nt,6,nt,nt
C=CCN(c1ccccc1OC)S(=O)(=O)c1cccc(C(=O)NCC(c2ccc(OC)cc2)N2CCCC2)c1 (stereo unspecified),nt,nt,17,nt,nt,nt,nt
Cc1ccc(-c2nnc(N3CCN(c4ccccn4)CC3)c3ccccc23)cc1,38,65*,-9,27,48*,-22,72*
O=C1c2sc3nc4ccccc4n3c2C(=O)N1c1ccccc1Cl,-101,56*,13,13,60*,59*,-19
CC(=O)Cc1nsc(NC(=O)c2ccc(-c3cc(Cl)ccc3Cl)o2)n1,20,31,-21,18,25,nt,nt
Oc1c(Cl)cc(Cl)cc1C=Nc1ccc(N2CCOCC2)cc1,16,74*,-21,4,66*,18,38*
O=Cc1ccccc1OCCCOc1cccc2cccnc12,33,76*,-7,0,49*,52*,79*
Oc1ccc(Nc2nc(-c3ccccc3O)nc3ccccc23)cc1,26,75*,-5,20,47*,62*,-20
CC(C)c1ccc(/C=C(\NC(=O)c2ccccc2)C(=O)NCCCn2ccnc2)cc1,24,5,2,-3,2,nt,nt
C[C@@H]1Cc2c(O)c(O)cc(O)c2C(=O)O1,-11,-5,-13,-1,-6,nt,nt
C[C@H](CO)N1C[C@H](C)[C@@H](CN(C)Cc2ccccc2)Oc2c(NS(=O)(=O)c3cn(C)cn3)cccc2C1=O,27,10,12,nt,-7,nt,nt
CC(=O)N/C(=C\c1ccccc1)C(=O)OC(C)C(=O)Nc1ccccc1F (stereo unspecified),-1,-6,-15,nt,-6,nt,nt
CN1CCc2cc3c(c4c2[C@H]1[C@H](O)c1ccccc1-4)OCO3,36,58*,-14,4,53*,68*,63*
Cc1nn2c(NCc3ccccn3)c3c(nc2c1-c1ccccc1)CCC3,25,56*,nt,42,55*,52*,57*
Cc1ccc(/C=C(\C#N)C(=O)N2CCCC2)c(C)c1,38,52*,-15,2,45*,39*,50*
O=C(NC(=S)NC1CCCCCCCCCCC1)c1cccnc1,7,12,nt,2,-37,nt,nt
Cc1ccc(-c2cc(O)cc3sc(=O)oc23)cc1C,23,71*,-50,1,53*,68*,7
CCN(CC)C(=O)c1csc(Nc2ccc(C)cc2)n1,27,30,nt,nt,12,nt,nt
Clc1ccc(-c2nnc(NCc3ccccc3)c3ccccc23)cc1,32,68*,3,12,54*,57*,71*
N/C(CC1CC1(Cl)Cl)=N\OC(=O)c1ccccc1 (stereo unspecified),35,80*,-6,15,52*,66*,73*
COc1ccc(S(=O)(=O)N(C)C)cc1NC(=O)Cc1ccc(S(=O)(=O)N2CCOCC2)s1,5,-6,nt,nt,7,nt,nt
